Compounds with a hit are over-represented: about 7.1% of the library has one in this group of screens.
MCF10A rereplic = inducers of DNA re-replication in MCF 10A breast cells; MCF 10A DNA re-replication, Hoechst nuclear intensity, 48 h; Potency, µM (series often up to 46.1 µM), hits mostly activators; hit rate 2.9% among 350,000; AID 624296; further: nearly all actives have a fitted effect of over 50% in size
p53 reactivation = restores transcriptional activity of mutant p53. H1299 p53-A138V BP100-luciferase reporter, luminescence, 24 h. Potency, µM (series often up to 92.2 µM), usual class: activators. hit rate 0.063% among 320,000; further: nearly all actives have a fitted effect of over 45% in size
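H1299 (p53-null), stable ts p53-A138V + BP100-Luc; 1000 cells/well, Opti-MEM/10% FBS; cpd 4 pt, 1:5; 24 h, 37 deg C, 5% CO2; detection reagent 10 min RT; luminescence.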
AT treatment = potential ataxia-telangiectasia treatments restoring KAP-1 phosphorylation. F2112 A-T fibroblasts, KAP-1 phosphorylation AlphaLISA; neocarzinostatin DNA damage 30 min before lysis. Potency, µM (doses to about 57.5 µM), actives largely listed as activators. hit rate 0.19% among 320,000; further: nearly all actives have a fitted effect of over 45% in size
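ATM-like activity read as KAP-1 phosphorylation via AlphaLISA donor/acceptor antibody pairs after lysis and 6 hr at 25C. Cells were ATM-null patient fibroblasts (F2112, hTERT), dosed 60 min, then exposed to the DSB inducer NCS for 30 min.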
ELG1 DNA repair = blocks ELG1-dependent DNA repair in HEK293T cells; HEK293T ELG1-luciferase reporter, luminescence, 16 h; DNA damage induced by 5-fluorouridine; Potency, µM (top dose mostly 46.1 µM), actives largely listed as inhibitors; AID 504467; hit rate 2.3% among 330,000; further: nearly all actives have a fitted effect of over 55% in size
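Reporter activity after DNA damage by 5-fluorouridine is monitored. Compound-treated cells incubate 16 hr at 37 °C, then ONE-Glo is added for 30 min before luminescence reading.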
SW480 rerep = DNA re-replication induction in SW480 cells | SW480 DNA re-replication, Hoechst DNA content imaging, 48 h | hit rate 1.8% among 340,000 | AID 624297 | Potency, µM (doses to about 46.1 µM), most hits filed as activators; further: nearly all actives have a fitted effect of over 55% in size
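Image-based read-out: total Hoechst fluorescence of nuclei (405 nm excitation, 500-530 nm emission), with hits raising the fraction of high-intensity nuclei. SW480 colon cells incubated 48 hr with compounds at 37 C.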
ELG1 genotox = inducers of genotoxicity in HEK293T ELG1-luciferase cells; HEK293T ELG1-luciferase reporter, luminescence, 16 h; Potency, µM (highest dose often 46 µM), hits mostly activators; hit rate 1.3% among 330,000; AID 504466; further: nearly all actives have a fitted effect of over 60% in size
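16 hr compound incubation (37 °C, 5% CO2) of HEK293T cells carrying luciferase-tagged ELG1; luciferase then measured by ONE-Glo luminescence after 30 min at RT.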
Numbers stand for hits; n = inactive; u = inconclusive; x = no result shown; ! = not active in a repeat; [ ] = remark or other dose. The call rests on the fitted dose curve; in most records, active means well fitted curve in the direction sought with a large enough effect; inconclusive means small, poorly fitted or top-dose-only effect, or another doubt; inactive means no such curve, though single readings can be large; an effect the other way counts as inactive or inconclusive.

SMILES | MCF10A rereplic | p53 reactivation | AT treatment | ELG1 DNA repair | SW480 rerep | ELG1 genotox
CC1CCCN(S(=O)(=O)c2ccc3c(c2)c(=O)nc2ccccn23)C1 (stereo unspecified) | n | n | n | u | n | n
C=CC[C@@H](CC(=O)N(CCO)Cc1ccccc1)C(=O)N[C@@H](COC(=O)[C@@H](CC=C)Cc1ccc(F)cc1)Cc1c[nH]c2ccccc12 | u | n | n | 18µM | n | n
NC(=O)c1ccsc1NC(=O)c1nc(-c2ccccc2)n(-c2ccccc2)n1 | u | n | n | 18µM | n | n
Cc1cc(OCC(=O)OCC(=O)NCc2cccs2)ccc1Cl | n | n | n | n | n | n
CC1C(=O)C(C)C(c2ccc(Br)cc2)NC1c1ccc(Br)cc1 (stereo unspecified) | 23µM | n | n | u | u | n
c1ccc2c(Nc3nc(N4CCOCC4)c4ccccc4n3)cccc2c1 | 18.4µM | n | n | 23.1µM | u | n
COc1cccc(Nc2nc(C)nc3c2oc2ccccc23)c1 | u | n | n | n | n | n
O=C(c1ccc(NS(=O)(=O)c2ccc3c(c2)OCCO3)cc1)N1CCCCC1 | n | n | n | 23µM | u | n
CC(C)Cn1c(SCC(=O)N2CCc3ccccc3C2)nc2cc(Cl)ccc2c1=O | u | n | n | 18µM | n | n
Fc1ccccc1/C=C/c1ccc2ccccc2n1 | n | x | n | u | n | 0.326µM
NC1=NC(=O)/C(=C\c2ccc(-c3ccc(Cl)cc3)o2)S1 | 7.3µM | x | n | n | u | n
Cc1ccc(CNC(=O)Cc2ccc(-n3cccc3)cc2)cc1 | 5.8µM | n | n | u | 4.1µM | n
CN(CC(=O)Nc1ccc(F)cc1)C(=O)COc1ccccc1Cc1ccccc1 | u | n | n | u | n | n
CC[C@H](C)[C@@H]1NC(=O)[C@H]([C@@H](C)CC)NC(=O)[C@@H](CC(C)C)NC(=O)[C@H](Cc2ccccc2)NC(=O)[C@H](Cc2ccccc2)NC(=O)[C@@H]2CCCN2C(=O)[C@@H]2CCCN2C(=O)[C@H](C(C)C)NC(=O)[C@H](CC(C)C)NC1=O | 21µM | n | n | u | u | n
O=C(NCCc1ccc(F)cc1)c1coc(=O)c(Br)c1 | 4.1µM | u | n | u | n | u
C#CCNC(=O)C1=C[C@H](c2ccc(C(F)(F)F)cc2)C[C@H](OCc2ccc(CO)cc2)O1 | 4.1µM | n | x | n | u | n
Brc1ccc(CSc2nnc(-c3ccccn3)n2Cc2ccco2)cc1 | u | n | n | n | u | n
COc1ccc(/C=N/Nc2nc(Nc3ccccc3)nc(N3CCCC3)n2)cc1[N+](=O)[O-] | u | n | n | u | 18µM | u
CCOC(=O)CN(C(=O)COc1nc(-c2ccccc2)cc(C)c1C#N)c1ccccc1C | n | n | n | 21µM | u | n
N#CNC(=Nc1ccccc1)SCc1ccc(C(=O)O)cc1 | u | n | n | n | n | n
O=C(CN(Cc1cccs1)C(=O)CSc1nnc(COc2ccccc2)o1)NC1CCCC1 | 10µM | n | n | u | u | n
O=C(CSc1nc2nc(-c3cccs3)cc(C(F)(F)F)c2c(=O)[nH]1)Nc1ccc(F)c(F)c1 | 18.4µM | n | n | u | n | n
CN1CCN(S(=O)(=O)c2ccc(N3CCN(C(c4ccccc4)c4ccccc4)CC3)nc2)CC1 | u | n | n | u | n | n
Cc1ccccc1C(=O)NC1CCCCCCC1 | n | n | n | u | n | 16µM
O=C(C1CCN(S(=O)(=O)c2ccccc2)CC1)N1CCc2ccccc21 | u | n | n | n | u | n
SMILES | MCF10A rereplic | p53 reactivation | AT treatment | ELG1 DNA repair | SW480 rerep | ELG1 genotox
O=[N+]([O-])c1ccc2c(c1N1CCCCC1)=NC1(CCCCC1)[N+]=2[O-] | u | n | n | n | u | n
O=C1C(Nc2ccc(O)cc2)=C/C(=N/S(=O)(=O)c2cccs2)c2ccccc21 | u | n | n | 6.5µM | 5.2µM | n
CSc1ccc(C2C(C#N)=C(N)Oc3c2ccc(=O)c2c(C)oc(C)c32)cc1 (stereo unspecified) | 18µM | n | n | n | n | n
COc1ccc(-c2csc(N(CC3CCCO3)C(=O)c3ccco3)n2)cc1 (stereo unspecified) | 16µM | n | n | u | u | n
CN(CC(=O)Nc1ccc(F)c(F)c1F)C(=O)c1cc(-c2ccncc2)nc2ccccc12 | n | n | n | 23µM | n | n
C/C(=N\NC(=O)c1ccn(C)n1)c1ccc(NC(=O)C2CCC2)cc1 | n | n | n | n | n | n
COc1ccc(NC(=O)CSCC(=O)Nc2ccc(C)c(S(=O)(=O)N3CCCCCC3)c2)cc1 | n | n | n | u | n | n
O=C(NCCCN1CCOCC1)c1cc(-c2ccc(O)cc2)on1 | n | n | n | u | n | n
COc1ccc([C@]23Cc4cc(C#N)ccc4C(O2)c2c(cc(C)n(-c4ccccc4)c2=O)O3)cc1 | x | x | n[11.5 µM] | x | x | x
NC(=O)C1=C[C@H](C2CCCCC2)C[C@H](OCc2ccc(CO)cc2)O1 | n | n | n | u | n[9.22 µM] | 2.9µM
CCCNC(=O)C1CC(=O)N(c2ccc(OCc3ccc(F)cc3)cc2)C1 (stereo unspecified) | 0.65µM | u | n | u | n | 6.5µM
COc1cc2c3nnc(-c4ccccc4)c-3cn(Cc3ccccc3F)c2cc1OC | 23µM | n | n | n | 23µM | n
Cc1ccccc1-c1nnc(SCc2ccc(F)cc2)o1 | n | u | n | u | n | u
CC1(C)C[C@H](O)[C@]2(CO)CC[C@]3(C)C(=CCC4[C@@]5(C)CC[C@H](O)C(C)(C)C5CC[C@]43C)[C@@H]2C1 (stereo partly specified) | u | n | n | n | n | n
S=C(c1ccc(-c2ccc(Cl)c(Cl)c2)o1)N1CCOCC1 | u | u | n | u | n | 6.5µM
O=C(Nc1cccc(S(=O)(=O)NC2=NCCC2)c1)c1cc(-c2ccccn2)nc2ccccc12 | n | n | n | n | n | n
Cc1c(C)c(C)c(S(=O)(=O)Nc2ccc3[nH]c(=O)[nH]c3c2)c(C)c1C | n | n | n | n | u | n
CC(C)C(=O)N1CCN(c2ccc(NC(=O)c3ccc([N+](=O)[O-])o3)cc2Cl)CC1 | u | n | n | n | n | n
CC(=O)N1CCN(C(=O)c2ccc(-c3cccc(C(F)(F)F)c3)o2)CC1 | n | n | n | n | n | n
O=C(COc1ccc(N2C(=O)c3ccccc3C2=O)cc1)c1ccccc1 | n | n | n | n | n | n
O=C(Nc1nc(-c2cccs2)cs1)c1ccc(S(=O)(=O)N2CCCC2)cc1 | n | n | n | 16.4µM | u | n
COc1cccc(NC(=O)COC(=O)CCn2c(C)csc2=O)c1 | n | n | n | n | n | n
CCN(C[C@H]1N[C@@](CC)(C(=O)OC)[C@H]2C(=O)N(C)C(=O)[C@@H]12)S(=O)(=O)c1ccccc1 | n | n | n | n | n | n
CCC1NC(=O)C(NC(=O)c2ncccc2O)C(C)OC(=O)C(c2ccccc2)NC(=O)C2CC(=O)CCN2C(=O)C(Cc2ccccc2)N(C)C(=O)C2CCCN2C1=O (stereo unspecified) | n | x | x | x | n | x
COc1cc(/C=N/NC(N)=O)ccc1OCC(=O)Nc1ccc(C)c(C)c1 | n | n | n | n | n | n
CC1(C)CC(=O)C(N=Nc2cccc(S(=O)(=O)N3CCOCC3)c2)=C(O)C1 | n | n | 17.8µM | u | n | n
